Assay [1] can be described thus: SU-DIPG-VI glioma cell viability, MIPE4.0 library, CellTiter-Glo luminescence, qHTS (AID 1347066; cut-off not given, nearly all actives have AC50 up to about 30 µM;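 further: cells exposed to compound for 48 hours before readout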). The settings on record: CellTiter-Glo ATP luminescence. On the technique in general: In ATP-based viability assays light output follows the ATP content of the culture.
Assay [2] concerns the target NAD(+) hydrolase SARM1 (Homo sapiens) (UniProt Q6SZW1). The assay can be described thus: SARM1 TIR NADase inhibitors, cell lysate, NAD-Glo luminescence (AID 1508614;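 active means compound whose remaining NAD level is above about 45 nM, limit read from the data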). The following applies: SAM-TIR HEK293T lysate NADase, at 1 µM, stronger effect = higher value.
The target of assay [3] is Mitogen-activated protein kinase 7 (Homo sapiens) (UniProt Q13164). Put plainly: ERK5 transactivation activators in reporter cells, primary screen, cell-based, HTS (AID 1508626;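 active means luciferase signal above three times the same-plate solvent-only control wells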;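 further: luciferase driven by Gal4-ERK5 fusion binding five Gal4 sites before minimal TATA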). The settings on record: HeLa Gal4-ERK5 transactivation, 18 h, at 5 µM, stronger effect = higher value.
Chain of Mitogen-activated protein kinase 7 (Homo sapiens) (Q13164 whole entry, looked up, the tested form may be a part): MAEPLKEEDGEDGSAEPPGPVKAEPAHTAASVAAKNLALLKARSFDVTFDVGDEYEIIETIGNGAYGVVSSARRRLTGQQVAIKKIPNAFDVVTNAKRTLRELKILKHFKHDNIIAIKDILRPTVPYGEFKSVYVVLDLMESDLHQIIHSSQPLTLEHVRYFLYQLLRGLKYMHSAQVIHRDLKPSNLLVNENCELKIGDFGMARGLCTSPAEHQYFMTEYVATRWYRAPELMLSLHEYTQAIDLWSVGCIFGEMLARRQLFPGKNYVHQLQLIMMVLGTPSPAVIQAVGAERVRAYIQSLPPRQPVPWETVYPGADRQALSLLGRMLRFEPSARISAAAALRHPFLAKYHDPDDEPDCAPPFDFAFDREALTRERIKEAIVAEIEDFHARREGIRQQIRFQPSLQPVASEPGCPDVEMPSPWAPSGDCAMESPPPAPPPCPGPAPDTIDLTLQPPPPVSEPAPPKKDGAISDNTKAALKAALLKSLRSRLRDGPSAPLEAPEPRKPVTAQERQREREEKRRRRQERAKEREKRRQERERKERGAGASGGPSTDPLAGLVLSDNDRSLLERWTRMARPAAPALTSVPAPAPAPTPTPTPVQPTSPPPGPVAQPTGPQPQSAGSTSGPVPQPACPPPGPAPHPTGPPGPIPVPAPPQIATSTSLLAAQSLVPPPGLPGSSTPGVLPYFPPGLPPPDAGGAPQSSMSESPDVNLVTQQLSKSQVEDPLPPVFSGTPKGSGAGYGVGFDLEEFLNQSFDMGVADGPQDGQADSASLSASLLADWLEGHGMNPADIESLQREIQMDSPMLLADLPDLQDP
Assay [4] is described as follows: JHH-DIPG-1 glioma cell viability, MIPE5.0 library, CellTiter-Glo luminescence, qHTS (AID 1347067; cut-off not given, nearly all actives have AC50 up to about 26 µM;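 further: cells exposed to compound for 48 hours before readout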). The following applies: JHH-DIPG-1 glioma viability, CellTiter-Glo ATP luminescence.
Assay [5] is described as follows: SU-DIPG-XXV glioma cell viability, MIPE5.0 library, qHTS (AID 1347068; cut-off not given, nearly all actives have IC50 up to about 30 µM). For orientation: In qHTS, concentration-response curves come from the screen itself.
A short description of assay [6]: sensitizers of A549 cells to miR-34 induction, primary screen, imaging, A549 dox-inducible miR-34, nuclei and caspase counts (AID 1347080). The settings on record: A549 miR-34 inducible, Hoechst nuclei count, 48 h.
Assay [7] can be described thus: phospholipid biosynthesis inhibitors in animal cells, primary screen, cell-based, LOPAC library, screen 4 (AID 1347384; call rule not given here). The settings on record: phospholipid biosynthesis inhibition screen, at 10 µM.
Assay [8] can be described thus: survival rescue of mitochondrial mutant cells in low glucose, primary screen, MELAS cybrids, Rieske KO mouse fibroblasts, CellTiter-Glo (AID 1508586;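 active means mean z-score across replicates of 1.96 or higher in either the MELAS or the Rieske mutant cell line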;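 further: z relative to plate mean and SD of compound and empty wells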).
The nature of assay [9]: viability rescue of complex I mutant cybrids, primary screen, cell-based, galactose medium, ATP luminescence (AID 1645843;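 active means z-score of at least 1.8 in each of two replicates, scored against plate mean and spread of sample wells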;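 further: positive z means more ATP and so rescue of galactose-driven cybrid death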). The settings on record: complex I mutant cybrid cells, 72 h, stronger effect = higher value.
Where [10] appears, read: measured here: total cells without miR-34 induction.
Setting [11] is: MELAS cybrid survival, CellTiter-Glo 48 h, stronger effect = higher value.
[12] abbreviates: Rieske KO mouse fibroblast survival, CellTiter-Glo 72 h.
[13] abbreviates: stronger effect = lower value, cell number ratio, induced over uninduced.
[14] abbreviates: measured here: relative caspase fold change +Dox/-Dox.
Where [15] appears, read: measured here: total cells with miR-34 induction, stronger effect = lower value.

Several values for one entry are separate records, joined by “and”; a condition that tells them apart may be missing. Equal entries are not always repeated. Inconclusive results are not listed. The source holds several records for some structures; these can differ, active in one and inactive in another. Activity calls are given as the source filed them.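 How the source made its calls, unless noted: active means compounds whose cell count with miR-34 switched on is under 0.7 times the count with it off; inactive means the rest.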

Chain of NAD(+) hydrolase SARM1 (Homo sapiens) (Q6SZW1 whole entry, looked up, the tested form may be a part): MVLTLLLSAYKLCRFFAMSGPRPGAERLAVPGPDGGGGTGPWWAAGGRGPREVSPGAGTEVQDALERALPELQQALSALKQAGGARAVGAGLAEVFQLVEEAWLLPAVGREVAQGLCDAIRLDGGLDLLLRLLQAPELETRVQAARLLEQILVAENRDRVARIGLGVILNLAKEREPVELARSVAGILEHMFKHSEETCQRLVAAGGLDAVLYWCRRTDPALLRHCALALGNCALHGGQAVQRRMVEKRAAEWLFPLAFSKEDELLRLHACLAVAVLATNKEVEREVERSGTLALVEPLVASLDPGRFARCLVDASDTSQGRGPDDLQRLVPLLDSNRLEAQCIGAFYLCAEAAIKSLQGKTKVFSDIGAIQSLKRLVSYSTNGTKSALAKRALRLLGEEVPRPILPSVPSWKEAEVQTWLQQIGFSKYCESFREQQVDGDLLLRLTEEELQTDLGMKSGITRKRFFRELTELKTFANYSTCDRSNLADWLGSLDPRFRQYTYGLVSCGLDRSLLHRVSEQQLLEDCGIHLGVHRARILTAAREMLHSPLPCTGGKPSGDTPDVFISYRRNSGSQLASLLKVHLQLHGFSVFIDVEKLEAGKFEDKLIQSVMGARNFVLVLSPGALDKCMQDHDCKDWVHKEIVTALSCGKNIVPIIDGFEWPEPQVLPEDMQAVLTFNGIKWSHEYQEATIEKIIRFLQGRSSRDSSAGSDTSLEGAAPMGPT

Take `CC1=C(C(=O)O)N2C(=O)[C@@H](NC(=O)[C@H](N)C3=CCC=CC3)[C@H]2SC1`: the call in assay [1] was inactive. In assay [2], the remaining NAD is 10 nM (inactive). Moreover, in assay [3], the luciferase signal is 48 AU (inactive).
In the case of `Cc1ccc(C(=O)Nc2ccc(S(=O)(=O)O)c3cc(S(=O)(=O)O)cc(S(=O)(=O)O)c23)cc1NC(=O)c1cccc(NC(=O)Nc2cccc(C(=O)Nc3cc(C(=O)Nc4ccc(S(=O)(=O)O)c5cc(S(=O)(=O)O)cc(S(=O)(=O)O)c45)ccc3C)c2)c1`, the molecule was called inactive in assay [4], in [5] and in assay [7]. In assay [6] (setting [10]), the cell count was 10200 and 13600 and 11000. Also, the z-score in assay [8] (setting [11]) is 0.0857 (inactive); in [8] (setting [12]), -0.401; in assay [9] it was 4.14 (active) and 1.81 (inactive) and 0.955 (inactive). For the same molecule, the remaining NAD in [2] was 10 nM (inactive). For the same molecule, the luciferase signal in assay [3] is 48 AU (inactive).
As for `C=CCc1ccccc1OCC(O)CNC(C)C` (configuration not stated), the fold change in assay [6] (setting [13]) is 0.963 (inactive) and 0.998 (inactive) and 0.909 (inactive); in assay [6] (setting [14]), 1.1 and 1.18 and 0.556. For the same molecule, the cell count in assay [6] (setting [15]) was 10100 and 7510 and 7890; in assay [6] (setting [10]) it was 10500 and 7520 and 8680. Besides, the molecule was called inactive in assay [7]. The z-score was -0.407 (inactive) and -0.689 (inactive) in assay [8] (setting [11]); -0.409 and 0.651 in assay [8] (setting [12]); -0.345 (inactive) and 0.39 (inactive) in assay [9]. Further, the remaining NAD in assay [2] is 10 nM (inactive). The luciferase signal in [3] is 60 AU (inactive).
In the case of `CC(C)NNC(=O)c1ccncc1`, the fold change is 1.01 (inactive) and 0.987 (inactive) and 0.902 (inactive) in assay [6] (setting [13]); 0.707 and 0.895 and 1.13 in [6] (setting [14]). The cell count in assay [6] (setting [15]) is 10400 and 9260 and 10200; in assay [6] (setting [10]), 10300 and 9380 and 11300. In assay [7], the result was inactive. The z-score is -0.146 (inactive) and 0.243 (inactive) in assay [8] (setting [11]); -0.0689 and -0.0455 in assay [8] (setting [12]); 0.54 (inactive) and 0.67 (inactive) in [9]. Also, the remaining NAD in assay [2] was 10 nM (inactive). Moreover, in assay [3], the luciferase signal is 60 AU (inactive).
For `CN(C)CCCN1c2ccccc2Sc2ccccc21`, the fold change in [6] (setting [13]) is 0.997 (inactive) and 0.896 (inactive) and 0.916 (inactive); in [6] (setting [14]), 1.96 and 1.17 and 2.21. Further, the cell count in [6] (setting [15]) is 7860 and 8360 and 9720; in assay [6] (setting [10]) it was 7880 and 9340 and 10600. Besides, the call in assay [7] was inactive. The z-score was -0.514 (inactive) in assay [8] (setting [11]), -0.0726 in assay [8] (setting [12]) and -0.99 (inactive) in assay [9]. In addition, in [2], the remaining NAD was 10 nM (inactive). Further, the luciferase signal in assay [3] was 44 AU (inactive).
Consider `C[C@]12C=CC(=O)C=C1CC[C@H]1[C@@H]3C[C@@H](O)[C@](O)(C(=O)CO)[C@@]3(C)C[C@H](O)[C@@]12F`, for which the fold change in assay [6] (setting [13]) is 0.938 (inactive) and 0.869 (inactive) and 0.939 (inactive); in [6] (setting [14]) it was 0.943 and 0.955 and 1.2. The cell count in assay [6] (setting [15]) was 7680 and 5920 and 7610; in assay [6] (setting [10]) it was 8190 and 6810 and 8100. For the same molecule, in assay [7], the molecule was classed as inactive. Also, the z-score in assay [8] (setting [11]) was 0.162 (inactive) and 0.389 (inactive); in [8] (setting [12]), 0.159 and 0.935; in [9], 2.37 (active) and 0.76 (inactive). In assay [2], the remaining NAD was 10 nM (inactive). In assay [3], the luciferase signal was 36 AU (inactive).
`CN1Cc2c(N)cccc2C(c2ccccc2)C1` (configuration not stated): the fold change in assay [6] (setting [13]) was 1.2 (inactive) and 0.943 (inactive) and 0.87 (inactive); in assay [6] (setting [14]) it was 1.05 and 0.932 and 4.35. Further, the cell count in assay [6] (setting [15]) was 9850 and 8420 and 10600; in [6] (setting [10]) it was 8240 and 8920 and 12100. For the same molecule, the molecule was called inactive in assay [7]. Also, the z-score in assay [8] (setting [11]) is 0.549 (inactive); in assay [8] (setting [12]), 0.0395; in assay [9], -0.015 (inactive). In [2], the remaining NAD is 17 nM (inactive). Also, the luciferase signal in assay [3] was 88 AU (inactive).
As to `C[N+](C)(C)CCCCCC[N+](C)(C)C`, the fold change in assay [6] (setting [13]) was 0.986 (inactive) and 1.01 (inactive) and 0.859 (inactive); in assay [6] (setting [14]), 0.977 and 0.809 and 0.908. Besides, the cell count was 10300 and 10200 and 8850 in assay [6] (setting [15]); 10500 and 10100 and 10300 in assay [6] (setting [10]). For the same molecule, in [7], the molecule was classed as inactive. The z-score in assay [8] (setting [11]) is 0.935 (inactive); in assay [8] (setting [12]), 0.174; in assay [9], 0.205 (inactive) and 0.235 (inactive). Also, the remaining NAD in assay [2] is 10 nM (inactive). Also, the luciferase signal in [3] is 52 AU (inactive).
Consider `Nc1ccc(S(=O)(=O)Nc2ccnn2-c2ccccc2)cc1`, for which the fold change in assay [6] (setting [13]) is 0.969 (inactive) and 0.9 (inactive); in assay [6] (setting [14]) it was 1.76 and 1.07. For the same molecule, the cell count in assay [6] (setting [15]) is 10100 and 7980; in assay [6] (setting [10]), 10500 and 8860. In addition, the result in assay [7] was inactive. Moreover, the z-score is -0.791 (inactive) in assay [8] (setting [11]), -0.133 in [8] (setting [12]) and 0.735 (inactive) in assay [9]. In assay [2], the remaining NAD was 10 nM (inactive). Moreover, in assay [3], the luciferase signal was 96 AU (inactive).
For `CN(C)CCOC(=O)COc1ccc(Cl)cc1`, the fold change is 1.05 (inactive) and 0.847 (inactive) and 0.935 (inactive) in assay [6] (setting [13]); 2.3 and 1.11 and 0.787 in assay [6] (setting [14]). The cell count was 9260 and 9320 and 8720 in assay [6] (setting [15]); 8800 and 11000 and 9330 in assay [6] (setting [10]). Further, the result in [7] was inactive. Also, the z-score in assay [8] (setting [11]) was -0.229 (inactive) and 0.0507 (inactive); in [8] (setting [12]) it was -0.156 and 1.13; in assay [9], 1.14 (inactive). In addition, the remaining NAD in assay [2] was 10 nM (inactive). In addition, the luciferase signal in assay [3] is 64 AU (inactive).
Take `CCN(CC)CCNC(=O)c1cc(S(C)(=O)=O)ccc1OC`: the fold change in [6] (setting [13]) is 0.998 (inactive) and 0.882 (inactive) and 0.896 (inactive); in assay [6] (setting [14]) it was 1.76 and 0.709 and 3.36. In addition, the cell count was 9610 and 9280 and 12200 in assay [6] (setting [15]); 9630 and 10500 and 13600 in assay [6] (setting [10]). In assay [7], the outcome was inactive. For the same molecule, the results for the z-score in assay [8] (setting [11]), in [8] (setting [12]) and in assay [9] were 0.496 (inactive), -0.0746 and 0.285 (inactive), respectively. Besides, in assay [2], the remaining NAD is 10 nM (inactive). In addition, in [3], the luciferase signal is 80 AU (inactive).
As for `NCCS`, the fold change in assay [6] (setting [13]) was 1.1 (inactive) and 0.868 (inactive) and 0.893 (inactive); in [6] (setting [14]), 0.51 and 1.42 and 2.94. Besides, the cell count in [6] (setting [15]) is 11000 and 8060 and 11500; in assay [6] (setting [10]), 9990 and 9290 and 12900. In addition, the molecule was classed as inactive in assay [7]. Besides, the z-score in [8] (setting [11]) is -0.14 (inactive); in assay [8] (setting [12]) it was -0.336; in [9], 0.24 (inactive). Besides, the remaining NAD in [2] was 10 nM (inactive). Besides, the luciferase signal in [3] was 76 AU (inactive).
As for `CN(C)CCCN1c2ccccc2Sc2ccc(C(F)(F)F)cc21`, the fold change in assay [6] (setting [13]) was 1.11 (inactive) and 0.899 (inactive) and 0.891 (inactive); in assay [6] (setting [14]), 0.594 and 1.31 and 3.14. The cell count in assay [6] (setting [15]) was 1420 and 7820 and 9630; in assay [6] (setting [10]) it was 1280 and 8700 and 10800. Further, the molecule was classed as inactive in [7]. Also, the z-score is -0.173 (inactive) in assay [8] (setting [11]), 0.266 in assay [8] (setting [12]) and -1.38 (inactive) in assay [9]. Moreover, the remaining NAD in assay [2] was 10 nM (inactive). Besides, the luciferase signal in assay [3] was 64 AU (inactive).

These data come from PubChem BioAssay.
